High-throughput results deposited in PubChem by several laboratories.
This is a sample that favours compounds with a hit; in the whole collection about 2.9% have one here.
Shn3 3UTR inh = Schnurri-3 reporter inhibition in Clone20 osteoblasts | Clone20 osteoblast Shn3 3'UTR firefly luciferase, 24 h | inhibition, % at 12.5 µM | 0.52% of 360,000 active | AID 588674;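 active = mean inhibition of at least 75% with every replicate also reaching 75%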;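 also: 0% = median of neutral control wells and 100% = pilot-screen positive control compound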
KKLEB tox = CF airway cell cytotoxicity counter-screen. AID 602141. 0.36% of 360,000 active. activity change (cytotoxicity), % at 5 µM. KKLEB CF airway cells viability, ATPlite luminescence, overnight; hits give low values; cells stimulated with P. aeruginosa culture filtrate;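 active = corrected activity change at or below -50% at 5 µM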
CF NFkB block = cystic fibrosis NF-kB activation inhibition; KKLEB NF-kB-GFP reporter, PAF-induced, GFP fluorescence overnight; inhibition, % at 5 µM; 0.86% of 360,000 active; AID 588850;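 active = at least 50% inhibition at 5 µM, scaled per plate between neutral and stimulator controls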;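 also: PAF is a Pseudomonas aeruginosa culture filtrate used as stimulus; plate controls were PAF-stimulated DMSO wells for no effect and unstimulated DMSO wells for full effect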
LMP1 NFkB inh = reduces LMP1-driven NF-kappaB luciferase signal; LMP1-induced NF-kappaB luciferase reporter cells, luminescence; inhibition, % at 12.5 µM; 0.69% of 350,000 active; AID 504558; in the data active = inhibition above about 41%;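 also: 0% = neutral control wells and 100% = reference inhibitor control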
Peg3 promoter = Peg3 promoter activity inhibition | HeLa PEG-Prom luciferase reporter, luminescence, overnight | AID 588405 | 1.7% of 360,000 active | inhibition, % at 20 µM;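 active = inhibition of at least 50% at 20 µM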
HIF-2a inh = inhibitors of HIF-2a. 786-0 RCC cells HIF-2a reporter, luciferase luminescence, overnight. inhibition, % at 18.8 µM. 0.72% of 360,000 active;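 active = inhibition of the luminescence signal of 40% or more relative to plate controls, in a single-dose primary screen at 18.75 µM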
CF NFkB conf = confirmation of cystic fibrosis induced NF-kB inhibitors; shares compounds with CF NFkB block; AID 602472; 64% of 1,300 active; KKLEB CF airway cells, PAF-induced NF-kB-GFP fluorescence, overnight; inhibition, % at 5 µM; in the data active = inhibition above about 40%;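 also: stimulus PAF is a Pseudomonas aeruginosa filtrate and not platelet activating factor; plate controls were DMSO wells with stimulus for no effect and unstimulated DMSO wells for full effect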
Active calls of the source: *; ? = inconclusive; · = no result shown.

SMILES	Shn3 3UTR inh	KKLEB tox	CF NFkB block	LMP1 NFkB inh	Peg3 promoter	HIF-2a inh	CF NFkB conf
O=C(Nc1ccc2ccccc2c1)c1ccccc1O	-13.2	-17.6	51.6*	-24.2	-74.4	-48.9	78.7*
CSc1ccccc1C(=O)NCc1ccc(C)cc1	-9.0	0.8	-2.5	-3.7	-21.1	2.1	·
Cc1c(Cl)cccc1NC(=O)CSc1nc2ncc(Cl)cc2[nH]1	7.7	-6.8	62.5*	-4.1	4.3	-12.5	51.1*
COCCn1c(C)cc(C(=O)COC(=O)c2cc3c(s2)CCC3)c1C	-67.3	7.3	0.4	-12.4	-219.9	-144.5	·
Cc1cc(N2CCOCC2)c2c(N)c(Br)cc(C)c2n1	9.8	-5.5	65.8*	62.6*	13.2	22.3	96.7*
CC(=O)Oc1ccc(OC(C)=O)c(SCCCCCCl)c1	95.0*	-9.8	57.7*	-72.3	14.2	-3.8	10.0
Clc1nc(Cl)c2ncn(-c3ccccc3)c2n1	-10.9	-24.5	75.6*	0.4	80.9*	-95.6	-14.7
Cc1ccc(S(=O)(=O)N2CCOCC2)cc1C(=O)NCCc1ccc(Cl)cc1	-9.3	3.7	-0.2	3.9	-9.9	9.2	·
Cc1cc(Br)ccc1NC(=O)CNC(=O)CN1C(=O)NC2(CCCCCC2)C1=O	-8.5	-0.4	0.4	6.9	10.5	9.8	·
CCc1nccn1CCC(=O)N1CCCC(N2CCN(c3cccc(Cl)c3)CC2)C1 (stereo unspecified)	-3.9	-3.2	30.2	-9.7	-100.6	-133.3	·
CC(=O)C1CCC2C3CCC4=CC(=O)CC[C@]4(C)[C@@]3(F)C(O)C[C@]12C (stereo partly specified)	10.8	25.8	55.6*	0.5	11.8	26.6	-50.2
CC(C)CCn1c(=O)c2ccccc2n2c(CCC(=O)NCC3CCCO3)nnc12 (stereo unspecified)	11.4	-1.5	-23.7	-21.5	11.2	7.1	·
CCOC(=O)c1c(C)[nH]c(C(=O)OCC(=O)Nc2cc(C)ccc2OC)c1C	25.1	-41.7	50.5*	2.8	29.6	25.2	38.8
COc1cc2c(c(OC)c1OC)-c1ccc(SC)c(=O)cc1C(NC(=O)C(F)(F)F)CC2 (stereo unspecified)	-1.9	-17.1	56.2*	-4.1	-32.6	16.1	83.8*
Cc1ccc(S(=O)(=O)CC(CN2CCCCC2)N2CCCCC2)cc1 (stereo unspecified)	-15.5	-3.1	52.6*	19.1	-93.3	0.6	56.8*
COc1ccc(-c2sc3ccccc3c2C#CCCO)cc1	-43.6	-16.1	24.2	-12.6	6.8	2.1	·
Cc1ccc(C(C(=O)NCc2ccccc2)N(Cc2cccs2)C(=O)c2ccc3c(c2)OCCO3)cc1 (stereo unspecified)	44.8	-16.0	90.7*	-2.9	63.1*	11.8	104.7*
CCN(CC)S(=O)(=O)c1cc(NC(=O)CNc2cccc(S(=O)(=O)N3CCOCC3)c2)ccc1C	?	10.2	-5.4	25.4	11.8	14.3	·
CCOC(=O)c1[nH]c2ccc(OC)cc2c1NC(=O)CN1CCC2(CC1)OCCO2	-7.6	3.9	-0.2	3.8	17.3	9.2	·
COCCNC(=O)C1(C)CCN(C(=O)/C=C/c2ccccc2)C1 (stereo unspecified)	6.5	-5.8	9.1	·	-12.4	-3.1	·
CCOC(=O)/C(=C\c1cccc(O)c1)c1nc2sc(C)c(C)c2c(=O)[nH]1	36.2	-26.3	74.5*	3.2	115.3*	94.8*	-96.6
COC1=C(c2ccccc2)C(=O)c2ccccc2C1=O	-32.8	23.2	-41.9	1.6	9.9	4.3	·
C[C@H]1Cn2cnc(C(=O)Nc3cccc(Cl)c3)c2C(=O)N1	10.8	14.0	61.9*	34.8	38.6	-6.4	91.1*
CN(C)c1ccc(C(=O)OCc2ccccc2)cc1	-41.2	-10.6	-3.2	-17.0	-187.6	-229.0	·
O=C(CCS(=O)(=O)c1ccccc1)N(CCCN1CCOCC1)c1nc2ccc(F)cc2s1	-146.5	-38.2	59.1*	-5.4	94.3*	-180.0	1.9
SMILES	Shn3 3UTR inh	KKLEB tox	CF NFkB block	LMP1 NFkB inh	Peg3 promoter	HIF-2a inh	CF NFkB conf
O=[N+]([O-])c1ccc(-n2nnnc2-c2ccccc2)c([N+](=O)[O-])c1	17.1	-23.4	68.5*	-13.0	11.6	16.7	-68.9
COc1cc(-c2nnc(NC(=O)CCS(=O)(=O)c3ccc(F)cc3)o2)cc(OC)c1OC	-25.0	-29.5	54.1*	11.9	-10.0	-2.7	34.2
CCc1c(C)c2ccc(OCC(=O)NCC3CCC(C(=O)O)CC3)cc2oc1=O (stereo unspecified)	2.4	3.7	-6.4	-11.5	-2.2	-6.0	·
NC(=O)c1ccccc1OCC(=O)N1CCCC1c1ccc2c(c1)OCCCO2 (stereo unspecified)	-0.2	-14.7	15.0	2.9	-2.9	7.6	·
Cc1occc1C(=O)N/N=C/c1c(O)ccc2ccccc12	65.0	-4.2	18.6	6.0	-34.4	-150.3	·
COc1ccc(CN(C)C(=O)c2cc(-c3ccc(OC)c(OC)c3)nc3ccccc23)c(OC)c1	4.7	2.0	-8.9	3.0	21.6	10.3	·
Cc1ccc(NC(=S)NC(=O)c2ccccc2)cc1NC(=S)NC(=O)c1ccccc1	-4.7	-26.8	64.4*	-12.5	-52.5	-206.0	26.8
Cc1ncc(CO)c2c1Oc1nc(-c3ccccc3)nc(SCC(=O)N3CCCCC3)c1C2	6.9	-5.0	85.0*	-3.4	63.6*	13.1	29.5
COc1ccc(-c2cc(C(=O)O)c3ccccc3n2)c(OC)c1	-4.4	7.3	-7.4	-2.9	8.3	19.8	·
O=C(CN(CC1CCCO1)C(=O)CNS(=O)(=O)c1ccc(F)cc1)NCc1ccc(F)cc1 (stereo unspecified)	-4.2	2.2	1.5	-8.7	4.7	9.3	·
CCOCC(=O)NC1CCc2cc(OC(=O)COCC)c(OC)c(OC)c2-c2ccc(SC)c(=O)cc21 (stereo unspecified)	9.2	-28.3	52.0*	0.1	-15.6	29.5	83.5*
CC(C)CC(NC(=O)CCC(=O)OCC(=O)[C@@]1(O)CCC2[C@@H]3CCC4=CC(=O)C=C[C@]4(C)C3[C@@H](O)C[C@@]21C)C(=O)O (stereo partly specified)	6.6	29.5	83.0*	12.6	-2.6	23.7	18.8
COc1ccccc1/C=C/C(=O)c1ccccc1	-33.2	-16.7	12.4	-16.9	-117.9	-118.2	·
CC(=O)N1CCN(C(=O)c2ccc(Cl)c(S(=O)(=O)N3CCc4ccccc43)c2)CC1	-3.1	-17.1	12.1	1.0	2.7	16.0	·
Cc1cc(NC(=O)CCC(=O)N(c2cccc(F)c2)C(C(=O)NC2CCCC2)c2ccccc2)no1 (stereo unspecified)	22.8	-0.8	-4.2	3.0	20.1	5.2	·
COc1ccc(-c2csc3ncnc(NCCO)c23)cc1	18.1	-4.9	76.7*	41.8*	13.1	35.9	86.2*
Cc1ncc(CO)c2c1Oc1nc(-c3ccccc3F)nc(SCC(=O)N(C)c3ccccc3)c1C2	26.5	-27.9	94.3*	0.4	85.1*	24.9	95.7*
CCc1nc2ccc(C(=O)NCCCN3CCCC3=O)cn2c1N(C)CCC(C)C	7.1	-5.7	-2.8	·	-0.5	-6.1	·
CC(=O)N1CCc2cc(Br)cc(S(=O)(=O)CCC(=O)N3CCN(c4ccccn4)CC3)c21	1.6	1.2	-15.1	4.5	0.1	16.6	·
CCOc1ccccc1C(=O)N/N=C/c1coc2ccc(C)cc2c1=O	0.1	-30.6	71.4*	-7.6	6.9	23.1	13.0
